RGS8-Gao reg: modulates binding of RGS8 to human Galphao; P09471; multiplexed bead flow cytometry; actives lie on both sides; response (percent of control binding), % at 10 µM; actives 0.34% (n = 220,000); in the data active = response below about 60% or above about 140%; inactive = in between;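 note: Galphao activated as the GDP aluminium fluoride complex binding bead-coupled RGS8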
Target sequence (P09471 whole entry, looked up): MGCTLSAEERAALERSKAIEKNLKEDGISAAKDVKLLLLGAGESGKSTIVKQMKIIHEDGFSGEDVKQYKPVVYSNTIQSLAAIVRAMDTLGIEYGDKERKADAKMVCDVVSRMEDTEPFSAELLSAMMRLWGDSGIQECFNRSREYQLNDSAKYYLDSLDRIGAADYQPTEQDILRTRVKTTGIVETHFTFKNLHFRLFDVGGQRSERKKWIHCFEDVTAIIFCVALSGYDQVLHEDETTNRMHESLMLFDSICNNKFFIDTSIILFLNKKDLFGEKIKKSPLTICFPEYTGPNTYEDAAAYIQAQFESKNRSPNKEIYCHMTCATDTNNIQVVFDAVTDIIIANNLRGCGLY
GSH bead fluor: GSH bead compound fluorescence profile; GSH beads flow cytometry, compound fluorescence 488/530 nm; active compounds read high; actives 0.25% (n = 190,000); AID 1776; fluorescence (KMESF) at 10 µM; in the data active = fluorescence above about 89;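 note: glutathione beads carrying GST-tagged Bcl family fusion proteins plus one bare bead set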
RGS4-Gao reg: human RGS4-Galphao interaction regulation; actives 0.33% (n = 220,000); binding response (% of control), % at 10 µM; Multiplexed bead flow cytometry, RGS4-Galphao binding; actives lie on both sides; in the data active = binding response below about 49% or above about 150%; inactive = in between;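 note: fluorescent Galphao activated with aluminum fluoride binding bead-coupled RGS4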
RGS7-Gao: modulates binding of RGS7 to human Galphao. actives 0.35% (n = 220,000). Multiplexed bead flow cytometry; actives lie on both sides. AID 1439. P09471. binding response (% of control), % at 10 µM; in the data active = binding response below about 49% or above about 150%; inconclusive = no clear call, values can overlap the other calls; inactive = in between;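 note: fluorescent Galphao held in activated GDP-AlF4 state binding bead-coupled RGS7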
RGS16-Gao HTS: modulates binding between human RGS16 and Galphao | AID 1441 | actives 0.38% (n = 220,000) | O15492+P09471 | binding response (% of control), % at 10 µM | bead-based flow cytometry RGS16-Galphao binding, fluorescence; actives lie on both sides;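 note: Galphao activated by GDP with aluminum fluoride before binding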
Target sequence (O15492 whole entry, looked up): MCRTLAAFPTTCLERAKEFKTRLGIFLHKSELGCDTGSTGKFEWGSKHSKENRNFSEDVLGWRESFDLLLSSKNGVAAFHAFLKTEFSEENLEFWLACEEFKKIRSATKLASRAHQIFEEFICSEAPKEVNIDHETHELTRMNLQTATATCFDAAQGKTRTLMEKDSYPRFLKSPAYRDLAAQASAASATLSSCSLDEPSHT
Target sequence (P09471 whole entry, looked up): as the sequence (P09471 whole entry, looked up) above
Avidin fluor: avidin bead compound fluorescence profile. Avidin beads, compound fluorescence 488/530 nm, flow cytometry; active compounds read high. fluorescence (KMESF) at 10 µM. actives 0.38% (n = 220,000); in the data active = fluorescence above about 47
RGS4-Gao HTS: modulates binding between human RGS4 and Galphao. shares compounds with RGS16-Gao HTS. multiplexed bead flow cytometry, RGS–Galpha-o binding. RGS4–Galpha-o binding response, % at 10 µM. actives 99% (n = 1,600). AID 1504;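 note: fluorescently labeled Galpha-o bound to GDP with aluminium fluoride binding biotinylated RGS beads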
Avidin counter: interferes with biotinylated probe binding to avidin beads | shares compounds with RGS16-Gao HTS | 1,700 tested, under 10 active | streptavidin beads, fluorescein-biotin binding, flow cytometry | inhibition, % at 10 µM;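 active = inhibition above 50%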;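 note: median green fluorescence of gated singlet beads compared with DMSO control wells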
RGS8-Gao single: confirmation of regulators of human RGS8-Galphao interaction. bead-based flow cytometry RGS8-Galphao binding, fluorescence; actives lie on both sides. binding response (% of control), % at 10 µM. actives 3% (n = 1,700). shares compounds with RGS16-Gao HTS. AID 1836; in the data active = binding response below about 72% or above about 130%; inactive = in between;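 note: Galphao activated as GDP AlF4 complex before binding bead RGS8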
RGS7-Gao confirm: RGS7-Galphao interaction regulation, single point confirmation. shares compounds with RGS16-Gao HTS. bead-based flow cytometry RGS7-Galphao binding; actives lie on both sides. response (percent of control binding), % at 10 µM. actives 7.8% (n = 1,700). AID 1837; in the data active = response below about 75% or above about 130%; inactive = in between;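 note: fluorescent Galphao activated with GDP and aluminum fluoride binding bead-coupled RGS7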
RGS16-Gao single: RGS16-Galphao interaction regulation, single point confirmation | shares compounds with RGS16-Gao HTS | bead-based flow cytometry, RGS16-Galphao binding; actives lie on both sides | response (% of control binding), % at 10 µM | actives 4% (n = 1,700) | AID 1838; in the data active = response below about 74% or above about 130%; inactive = in between;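 note: Galphao activated as the GDP aluminium fluoride complex binding bead-coupled RGS16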
RGS4-Gao single: confirmation of regulators of human RGS4-Galphao interaction; AID 1840; RGS4-Galphao binding, multiplexed bead flow cytometry; actives lie on both sides; binding response (% of control), % at 10 µM; shares compounds with RGS16-Gao HTS; actives 4% (n = 1,700); in the data active = binding response below about 74% or above about 130%; inactive = in between
RGS19-Gao single: confirmation of regulators of human RGS19-Galphao interaction; shares compounds with RGS16-Gao HTS; bead-based flow cytometry RGS19-Galphao binding; actives lie on both sides; response (percent of control binding), % at 10 µM; actives 5% (n = 1,700); in the data active = response below about 50% or above about 160%; inactive = in between
Numbers stand for hits; n = inactive; u = inconclusive; x = no result given; [ ] = dose if it differs, or a comment. In the library only some 1.2% were active in any assay of this set; here they are far more common. Unless noted, the rule behind the calls is not given here.

SMILES	RGS8-Gao reg	GSH bead fluor	RGS4-Gao reg	RGS7-Gao	RGS16-Gao HTS	Avidin fluor	RGS4-Gao HTS	Avidin counter	RGS8-Gao single	RGS7-Gao confirm	RGS16-Gao single	RGS4-Gao single	RGS19-Gao single
CCN(CC)S(=O)(=O)c1cc(C(=O)Nc2nncs2)c(Cl)cc1Cl	n	n	n	x	n	x	x	n	n	n	n	n	n
Cc1cccc(NC2SC(=O)NC2=O)c1 (configuration not stated)	n	n	n	n	n	n	x	x	x	x	x	x	x
O=C(Cn1nnc(-c2cc(C(F)(F)F)cc(C(F)(F)F)c2)n1)NNC(=S)Nc1ccc(Cl)cc1	145[activator]	x	185[activator]	u	n	n	x	n	n	n	n	n	n
COC(=O)c1cc(C(=O)NCCC(C)C)cc([N+](=O)[O-])c1	n	n	n	n	n	n	x	x	x	x	x	x	x
COc1ccc2c(c1)c1nc(SCC(C)C)n(CCO)c(=O)c1n2C	48.5	n	40.9	42.5	n	n	x	n	n	n	n	n	n
O=C(COc1ccccc1)N1CCN(S(=O)(=O)c2ccc(Cl)cc2)CC1	n	n	n	n	n	n	x	x	x	x	x	x	x
C=C1c2cccc(O)c2C(O)=C2C(=O)[C@]3(O)C(O)=C(C(N)=O)C(=O)[C@@H](N(C)C)[C@@H]3[C@@H](O)[C@H]12	n	n	n	n	n	n	x	x	x	x	x	x	x
CC(OC(=O)c1cc(=O)[nH]c2ccccc12)C(=O)c1ccccc1 (configuration not stated)	n	n	n	n	n	n	x	x	x	x	x	x	x
CC(=O)c1ccc(N2CCN(C(=O)c3ccc(Cn4c(=S)[nH]c5ccc(N6CCOCC6)cc5c4=O)cc3)CC2)cc1	n	n	n	n	n	n	x	x	x	x	x	x	x
O=C(CCCOc1ccc(Cl)cc1Cl)Nc1ncccn1	n	x	n	u	n	n	x	x	x	x	x	x	x
COc1ccc(NC(=O)CSc2ccc(F)cc2)cc1S(=O)(=O)N1CCCCC1	n	n	n	n	n	n	x	x	x	x	x	x	x
CCOC(=O)c1ccc2c(c1)N(CC#N)C(=O)C(C)(C)O2	n	n	n	n	n	n	x	x	x	x	x	x	x
COc1ccccc1OCCOCCOc1c(C)cc(C)cc1Br	n	n	n	n	227[activator]	n	110	n	n	n	n	n	n
CC12CCC(C(=O)Nc3ccc(Cl)cc3)([C@H](Br)C1=O)C2(C)C (some centres not stated)	x	x	x	x	x	x	x	n	n	n	n	n	n
Cc1nnc(Cl)c2nn(-c3ccccc3F)c(C)c12	n	n	n	n	n	n	x	x	x	x	x	x	x
Cc1nnc(NC(=O)CSc2nnc(Cc3ccccc3)n2Cc2ccccc2)s1	n	n	n	n	x	x	x	n	n	45	n	59	46
CCN1CCCC1CNC(=O)C(=O)Nc1ccccc1OC (configuration not stated)	n	n	n	153.4[activator]	n	62	101.0	x	x	x	x	x	x
COCCCNC(=O)c1ccc(N2CCOCC2)c(NS(=O)(=O)c2ccc(OC)cc2)c1	x	n	x	x	x	x	x	n	n	n	n	n	n
CCc1ccc(NC(=S)N2CCCCCCC2)cc1	n	n	n	n	n	n	x	x	x	x	x	x	x
Cc1cccc2cc(COC(=O)c3ccccn3)c(=O)[nH]c12	n	n	n	n	-25	n	69	n	n	n	n	n	n
CCCCn1c(/N=C/c2ccc3c(c2)OCO3)nc2ccccc21	x	n	x	x	x	x	x	n	n	n	n	n	n
O=C(O)COc1ccccc1/C=N/NC(=O)Cc1csc(Nc2cccc(C(F)(F)F)c2)n1	40	n	39	u	n	n	x	n	n	n	n	n	n
COc1ccc(/C=C/c2nnc(NC(C)=O)s2)cc1	n	x	157.6[activator]	u	n	n	x	n	n	n	n	n	n
COCCN1C(=O)c2ccccc2C(C(=O)NCCCN2CCCC2)C1c1c[nH]c2ccccc12 (configuration not stated)	41.6	n	38.4	33.5	n	n	x	n	n	n	n	n	n
Oc1c(Br)cc(Br)cc1/C=N/N1CCN(Cc2ccccc2)CC1	n	n	n	171.8[activator]	n	107	112.1	n	n	n	n	n	n
SMILES	RGS8-Gao reg	GSH bead fluor	RGS4-Gao reg	RGS7-Gao	RGS16-Gao HTS	Avidin fluor	RGS4-Gao HTS	Avidin counter	RGS8-Gao single	RGS7-Gao confirm	RGS16-Gao single	RGS4-Gao single	RGS19-Gao single
O=C(CSC1CC(=O)N(c2ccc(C(=O)O)cc2)C1=O)Nc1ccc(Cl)cc1 (configuration not stated)	n	n	n	241[activator]	n	117	123	n	n	n	n	n	n
CCCCN(Cc1cc2cc(OC)ccc2[nH]c1=O)C(=O)c1ccco1	n	n	n	n	n	n	x	x	x	x	x	x	x
CC1CN/C(=C\C(=O)c2ccccc2)C(=O)N1 (configuration not stated)	56.4	n	49.4	43.7	n	n	x	n	n	n	n	n	n
CN1CCN(CCP(=O)(c2ccccc2)c2ccccc2)CC1	x	n	x	x	x	x	x	n	n	n	n	n	n
Cc1nn(C)cc1/C=N/NC(=O)Cn1nccc1C	n	n	n	n	n	n	x	x	x	x	x	x	x
Cc1ccc(NC(=O)CCC(=O)N/N=C/c2cccs2)cc1	n	n	n	n	n	n	x	x	x	x	x	x	x
O=S(=O)(NCCOc1ccccc1)c1ccc2ccccc2c1	n	n	n	n	-1.5	n	89.6	x	x	x	x	x	x
CCCN1CCN(CCCNC(=O)CCNC(=O)Cn2ccc3ccccc3c2=O)CC1	142[activator]	n	n	n	n	n	104	n	n	n	n	n	n
Cc1ccc(S(=O)(=O)N2CCCCC2)cc1NC(=O)c1ccccn1	n	x	n	u	n	n	x	x	x	x	x	x	x
Cc1ccc(CNc2cnn(C34CC5CC(CC(C5)C3)C4)c(=O)c2Cl)cc1	11	n	0.2	7.4	5.8	n	x	n	n	n	n	n	n
N#CC1=C(N)N(c2ccccc2)C2=C(C(=O)CCC2)C1c1ccsc1 (configuration not stated)	n	n	n	n	16	n	96	n	n	n	n	n	n

Screening results (PubChem)
